This is a sample that favours compounds with a hit; in the whole collection about 9.3% have one here.
Rab9 prom act: Rab9 promoter activation. Potency, µM (highest dose often 9.22 µM), inactives show top-dose activation, negative = inhibition, most hits filed as activators. Huh7 Rab9 promoter-luciferase reporter, luminescence, 24 h. 320,000 tested, 2.8% active; also: % of control where 0% means no effect; nearly all actives have a fitted effect of over 60% in size
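Cells were plated at 1500 per well in reduced-serum medium with 10% FBS and left 2 h. Compound in DMSO was then added for 24 h at 37 °C. Reporter signal was read by luminescence after 10 min with luciferase detection reagent.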
ELG1 repair inh: blocks ELG1-dependent DNA repair in HEK293T cells; Potency, µM (top dose mostly 46.1 µM), for the others: at the highest dose activity change, negative = inhibition, most hits filed as inhibitors; HEK293T ELG1-luciferase reporter, luminescence, 16 h; DNA damage induced by 5-fluorouridine; 330,000 tested, 2.3% active; AID 504467; also: % is scaled to controls: 0 for no effect and ±100 for the full control effect; nearly all actives have a fitted effect of over 55% in size
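Cells (2,000 per well) received 5-fluorouridine plus test compound or DMSO and were incubated 16 hr at 37 °C, 5% CO2. Luciferase activity was read by luminescence 30 min after ONE-Glo addition; signal suppression marked inhibition of damage-induced ELG1 function.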
SMN2 splice up: enhancers of SMN2 splice variant expression. 210,000 tested, 2.8% active. Potency, µM (highest dose often 46.1 µM), for inactives: top-dose activity change, positive = activation, actives largely listed as activators. HEK293 SMN2-luciferase splicing reporter, luminescence, 30-36 h. AID 1458; also: % of control where 0% means no effect; nearly all actives have a fitted effect of over 55% in size
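qHTS luciferase splicing reporter: luminescence rises when SMN2 exon 7 is included in transfected HEK293 cells. Compound exposure lasted 30-36 h at 37C, with 4.5 mM final sodium butyrate as control, followed by a ONE-Glo read.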
FLuc modulator: inhibits or activates purified firefly luciferase, miR-21 counter-screen; 360,000 tested, 6.9% active; AID 588342; purified FLuc, Km substrates, luminescence inhibition; P08659; Potency, µM (doses to about 57.5 µM), for inactives: top-dose activity change, negative = inhibition, hits mostly inhibitors;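 also: plate controls were vehicle for no effect and reference inhibitor for full effect; nearly all actives have a fitted effect of over 55% in size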
Target sequence (P08659 whole entry, looked up): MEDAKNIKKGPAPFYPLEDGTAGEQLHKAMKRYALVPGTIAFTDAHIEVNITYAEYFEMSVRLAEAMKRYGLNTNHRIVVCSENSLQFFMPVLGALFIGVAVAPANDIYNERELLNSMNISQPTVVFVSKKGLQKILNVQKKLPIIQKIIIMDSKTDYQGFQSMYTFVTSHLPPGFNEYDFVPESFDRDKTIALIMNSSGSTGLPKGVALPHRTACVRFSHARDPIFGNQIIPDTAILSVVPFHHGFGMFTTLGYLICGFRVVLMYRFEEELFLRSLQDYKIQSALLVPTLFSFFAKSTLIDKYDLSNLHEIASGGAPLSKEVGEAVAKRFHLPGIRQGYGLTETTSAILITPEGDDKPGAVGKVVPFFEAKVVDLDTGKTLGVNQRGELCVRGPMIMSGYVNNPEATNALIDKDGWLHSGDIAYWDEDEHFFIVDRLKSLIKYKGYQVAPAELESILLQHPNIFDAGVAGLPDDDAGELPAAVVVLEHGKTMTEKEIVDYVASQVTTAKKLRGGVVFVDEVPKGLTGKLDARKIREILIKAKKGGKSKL
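Biochemical qHTS of compounds, final roughly 60 µM downward over six points, against 10 nM purified firefly luciferase using Km concentrations of substrates (10 uM D-luciferin, 10 uM ATP) in Tris acetate pH 7.5 buffer; luminescence output.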
NPC1 prom act: activates the NPC1 promoter; Potency, µM (titrated, usually from 9.22 µM), for the others: at the highest dose activation, actives largely listed as activators; Huh7 NPC1 promoter luciferase reporter, 24 h; 320,000 tested, 2.4% active; also: % of control where 0% means no effect; nearly all actives have a fitted effect of over 60% in size
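Stably transfected Huh7 (NPC1 promoter→luciferase), 1500 cells/well in Opti-MEM + 10% FBS, 2 h settle, then compound 24 h at 37 °C. Luminescence after 10 min with Amplite reagent.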
ELG1 genotox: inducers of genotoxicity in HEK293T ELG1-luciferase cells. HEK293T ELG1-luciferase reporter, luminescence, 16 h. Potency, µM (titrated, usually from 46 µM), inactives show at the highest dose activity change, positive = activation, usual class: activators. 330,000 tested, 1.3% active. AID 504466; also: % of control where 0% means no effect; nearly all actives have a fitted effect of over 60% in size
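Genotoxicity was scored as increased ELG1-luciferase reporter signal, measured by ONE-Glo luminescence (30 min, room temperature). Compound or vehicle exposure of the HEK293T reporter cells lasted 16 hr at 37°C.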
* marks the source's active call; other numbers are inactive results; ? = inconclusive; · = not tested or not shown; [ ] = remark or other dose. Calls follow the shape of the dose curve; as a rule, active = well fitted curve in the direction sought with a large enough effect; inconclusive = small, poorly fitted or top-dose-only effect, or another doubt; inactive = no such curve, though single readings can be large; an effect the other way counts as inactive or inconclusive. Potency is read from the fitted curve at half-maximal effect.

SMILES	Rab9 prom act	ELG1 repair inh	SMN2 splice up	FLuc modulator	NPC1 prom act	ELG1 genotox
COc1cccc(C(=O)Nc2nc(C)cs2)c1	2.5µM*	?	11µM*	6.7µM*	3.2µM*	16%
COc1ccccc1C(=O)Nc1nnc(SCC(=O)NC2CCCC2)s1	·	?	·	4.8µM*	0.63µM*	2.3µM*
COc1ccc(O)c(-c2[nH]ncc2C(=O)c2ccccc2)c1	4%	23µM*	-18%	7%	0%	-35%
CCOC(=O)c1[nH]c2ccc(OC)cc2c1NC(=O)CN1CCc2ccccc2C1	3%	16µM*	-13%	4%	0%	-6%
COc1ccc(-c2noc(N3CCN(c4ccc(Cl)cc4)CC3)n2)cc1OC	·	·	·	-2%	·	·
CCOc1ccc(-c2ccc(/C=C3/C(=N)N4C=CSC4=NC3=O)o2)c([N+](=O)[O-])c1	-6%	0%	-9%	2%	0%	?
Cc1csc(NC(=O)NCC2CCCC(CNC(=O)Nc3nc(C)cs3)C2)n1 (configuration not stated)	20%	?	·	?	3.5µM*	-1%
Cc1ccc(-c2nnc(SCCC(=O)N3CCOCC3)o2)cc1	26%	?	14%	19µM*	21%	8%
c1ccc(CN2CCN(CCOCCOc3ccc4c(c3)CCC4)CC2)cc1	19%	-1%	·	1%	-3%	-3%
Cc1cc(/C=N/NC(=O)c2cc3ccccc3o2)c(C)n1C	-1%	?	·	21µM*	-2%	-6%
Cc1nc(C)c(-c2csc(Nc3ccccn3)n2)s1	0.5µM*	?	·	2.4µM*	0.56µM*	?
CC1CCN(C(=O)COC(=O)c2ccc(Br)o2)CC1	4%	?	-3%	24µM*	3%	?
COc1ccc(CCNC(=S)NC(=O)c2ccccc2)cc1C	-2%	13µM*	·	-16%	-4%	0%
CCOc1ccc(NC(=O)c2ccc3c(=O)n4nc(Nc5ccccc5C)sc4nc3c2)cc1	·	·	·	-2%	·	·
Cc1cc2oc(=O)c(CC(=O)O)c(C)c2c2occ(-c3ccc(F)cc3)c12	·	·	12%	6.7µM*	·	·
COc1cc(/C=C(\C#N)C(=O)Nc2cccc3ncccc23)ccc1O	0%	-2%	3%	0%	-4%	0%
COc1ccc(C(=O)Nc2nnc(-c3ccccc3)s2)cc1	1.3µM*	?	·	-12%	0.79µM*	18µM*
O=C(NCCO)c1cccc(Cl)c1	0.0063µM*	?	-2%	4%	?	·
Cc1cccc(N2CCN(C(=O)c3ccc(NC(=O)c4nsc5ccccc45)cc3)CC2C)c1 (configuration not stated)	·	·	·	4.8µM*	·	·
O=C1C=C(c2ccccc2Oc2ccccc2)C[C@@H](c2ccc3c(c2)OCO3)C1	1%	6.5µM*	·	2%	-1%	-6%
Cc1cccnc1Nc1nc(-c2ccc(O)cc2)cs1	3.5µM*	?	25µM*	6.7µM*	?	?
Cc1ccc(/C=N/c2sc(Cc3ccccc3)c(C)c2C(N)=O)o1	2%	-1%	22%	-6%	0%	0%
CN(C)c1ccnc2sc(C(=O)c3ccc(Br)cc3)c(N)c12	?	?	22µM*	?	?	-2%
Cc1cc(C(=O)NCc2ccco2)no1	-8%	2%	·	-2%	-5%	0%
CC(=O)c1ccc(S(=O)(=O)N2CCN(c3ccccc3F)CC2)cc1	-21%	?	·	0%	-10%	0%
SMILES	Rab9 prom act	ELG1 repair inh	SMN2 splice up	FLuc modulator	NPC1 prom act	ELG1 genotox
CCC(=O)N1CCc2cc(S(=O)(=O)NCCc3ccc(S(N)(=O)=O)cc3)ccc21	12%	1%	·	-1%	-2%	2%[9.26 µM]
O=Cc1cc(N=Nc2cccc(C(=O)O)c2)ccc1O	?	11%	15%	11µM*	?	-2%
COc1cccc(-c2cc(C(=O)NC3CCCC3)no2)c1	0.63µM*	?	11µM*	4.3µM*	1.4µM*	1.8µM*
CCOC(=O)CC(=O)CSc1nc(C)cc(C)c1C#N	-11%	12%	17%	-16%	-3%	-12%
COc1cc2c(cc1OC)C(c1ccc(Cl)cc1)=NCC2	-9%	-19%	·	0%	-11%	-8%
CCN(C[C@H]1N[C@@](CC)(C(=O)OC)[C@H]2C(=O)N(C)C(=O)[C@@H]12)C(=O)NC(C)C	·	22%	·	·	·	3%
CN(C)c1ccc(C(C#N)c2ccc(Cl)cc2)nn1 (configuration not stated)	0%	-6%	-13%	1%	12%	-1%
Cc1ccc2c(c1)N(C(=O)CCC(=O)NCc1cccs1)CCO2	·	·	·	-5%	·	·
O=C(NCCCCc1ccccc1)c1ccccc1Cl	13%	?	-5%	-19%	2%	12%
O=C(O)c1cc(N=Cc2ccccc2O)cc(C(=O)O)c1	·	·	-7%[9.22 µM]	·	·	·
CC1=C(O)C(=O)OC1c1c(Cl)cccc1Cl (configuration not stated)	-3%	-15%	·	1%	-1%	-2%
CCCOc1ccc(C(=O)Nc2cc(-c3nc4cc(C)cc(C)c4o3)ccc2C)cc1	·	·	1%	-5%	·	·
O=C(CCCN1C(=O)C(c2ccccc2)Oc2cccnc21)NCCc1ccc(Cl)cc1 (configuration not stated)	-1%	-5%	·	3%	5%	-11%
Cc1ccc(C(=O)c2cc3ccccc3o2)cc1C	3.5µM*	?	?	4.8µM*	2.2µM*	16µM*
Cc1cc(Cl)cc2c1NC(=O)[C@]21[C@@H]2C(=O)N(Cc3ccccc3)C(=O)[C@@H]2[C@@H]2CCCN21	-2%	?	9%	-2%	-1%	-3%
COc1cc(OC)c(NC(=O)CNC(=O)Cn2ccc3ccccc3c2=O)cc1Cl	-1%	6%	·	1%	-2%	5%
Cc1ccc(-c2nnc(SCC(=O)N3CCCC3)o2)cc1	?	?	14µM*	24µM*	?	?
Cc1c(C#N)c(O)n(C)c(=O)c1N=Nc1ccc(S(N)(=O)=O)cc1	20%	-13%	-31%	?	17%	12%
Cc1cc(C(=O)Nc2nc3c(s2)CCCC3)no1	0.79µM*	?	?	4.8µM*	1.6µM*	0.79µM*
